# From PubChem BioAssay AID2314 (National Center for Advancing Translational Sciences (NCATS), 2010)
# Out of some 300,000 compounds screened, about 37,000 (12%) were called active. Cut-off read from the data, not from the text of the source: active = max response mostly above about 13% (no sharp cut-off); inactive = mostly below about 14%. Shown is part of a subset that was picked to be rich in actives.
# Experiment: Cycloheximide Counterscreen for Small Molecule Inhibitors of Shiga Toxin; note: read at 38.3 µM for the half of the compounds with a filed dose; 0% is about no effect
# Details: cell reporter, cycloheximide protein synthesis inhibition counterscreen; stronger effect = higher value
row,SMILES,max response
1,COc1cccc(NC(=O)NCc2ccc(F)cc2)c1,10.4% (active)
2,CC(=O)c1sc(NC(=O)CCCOc2ccccc2C)nc1C,1.03% (inactive)
3,Cc1cc(Cl)ccc1C(=O)C1CCCN(C(=O)c2nonc2C)C1 (stereo not given),-0.841% (inactive)
4,Cc1cc(OC(=O)c2c(Cl)cccc2Cl)nc(C)n1,-0.567% (inactive)
5,Cc1cc(C)cc(NC(=O)CSCc2cnn(-c3ccccc3)c2-n2cccc2)c1,16.3% (inactive)
6,COC(=O)c1ccc(NCC(=O)N2CCCCCC2)cc1,19.4% (active)
7,COc1cc(/C=N/NC(=S)Nc2cccnc2)cc(OC)c1O,14% (inactive)
8,CC(=O)Nc1cccc(NC(=O)c2ccc3c(c2)CCN3S(C)(=O)=O)c1,2.48% (inactive)
9,CSCCC(NC(=O)COc1ccccc1)C(=O)Nc1ccc(C)cc1 (stereo not given),4.05% (inactive)
10,CC(=O)NCC(=O)N1CCC(n2nccc2NC(=O)CCCc2ccccc2)CC1,26.3% (active)
11,COc1ccc(C)cc1S(=O)(=O)N1CCN(S(=O)(=O)c2cc(C(=O)O)ccc2C)CC1,1.26% (inactive)
12,O=C(NCc1ccccc1)C(=O)NCC1OCCN1S(=O)(=O)c1ccc(Br)cc1 (stereo not given),9.31% (inactive)
13,CCC(=O)/C(=C(/O)c1ccccc1)c1nc2ccccc2[nH]1,31% (active)
14,Cc1cc(=O)oc2c(C)c(OC(C)C(=O)NC3CCN(Cc4ccccc4)CC3)ccc12 (stereo not given),-2.67% (inactive)
15,Cc1cccnc1NC(=O)Cn1c(=O)oc2ccccc21,-0.475% (inactive)
16,C=CCN1CCN(C(=O)CCCc2ccccc2)CC1,1.1% (inactive)
17,CCCC[C@H]1COCCS(=O)(=O)N1Cc1cccc(Cl)c1,0.203% (inactive)
18,COc1ccc(NC(=O)CCN2C(=O)/C(=C/c3ccc4c(c3)OCO4)SC2=S)cc1,-1.34% (inactive)
19,CN1CCN(c2ccc(CNS(=O)(=O)c3cccc(F)c3)cc2)CC1,-2.69% (inactive)
20,COc1ccc(NC(=O)Nc2ccc3nsnc3c2)cc1,49.2% (active)
21,COc1cc(CC(=O)Nc2nc(-c3ccc(F)c(F)c3)cs2)cc(OC)c1OC,-5.65% (inactive)
22,CCc1ccc(NC(=O)Cn2nnc(C(=O)NCc3ccc(OC)cc3)c2N)cc1,-3.14% (inactive)
23,COc1ccc(C(=O)/C=C/Nc2ccccn2)cc1,2.25% (inactive)
24,COc1ccc(NC(=O)CC2COc3ccccc3O2)c(OC)c1 (stereo not given),24.3% (active)

row,SMILES,max response
1,COc1ccc(Br)cc1CN(C)CC(=O)Nc1cc(Cl)cc(Cl)c1,-1.13% (inactive)
2,CCOC(=O)C1C(c2ccc(Cl)cc2)NC(=S)NC1(O)C(F)(F)F (stereo not given),-4.55% (inactive)
3,CCOc1ccc(S(=O)(=O)N2CCC(C(=O)NCc3ccccn3)CC2)cc1Cl,-1.51% (inactive)
4,COc1ccc(CCn2c(=N)c(C(=O)NCC3CCCO3)cc3c(=O)n4cccc(C)c4nc32)cc1OC (stereo not given),-4.64% (inactive)
5,O=C(Cn1c(N2CCN(C/C=C/c3ccccc3)CC2)nc2ccccc21)c1ccccc1,8.47% (inactive)
6,Cc1ccc(/C=N/NC(=O)CN2CCN(Cc3ccccc3)CC2)s1,8.96% (inactive)
7,Cc1ccc(C(=O)c2coc3ccc(O)c(CN(C)C)c23)cc1,-0.656% (inactive)
8,CC1=CCC2C(=O)N(c3cccc(C(=O)NC(C)c4ccccc4)c3)C(=O)C2C1 (stereo not given),-2.5% (inactive)
9,CCCOC(=O)c1[nH]c2c(c1C)C(=O)CC(c1cc(OC)c(OC)c(OC)c1)C2 (stereo not given),3.17% (inactive)
10,CC(C)c1ccc(C2C(C(=O)c3ccco3)=C(O)C(=O)N2CC2CCCO2)cc1 (stereo not given),10.1% (inactive)
11,CCN1CCN(C2CCCCC2NS(=O)(=O)c2ccc(Cl)cc2)CC1 (stereo not given),-3.25% (inactive)
12,Cc1cc(=O)oc2c(C)c(OCC(=O)NCCc3ccc(S(N)(=O)=O)cc3)ccc12,-1.87% (inactive)
13,Cc1ccc(SCc2c(C(=O)N/N=C/c3cccnc3)nnn2-c2nonc2N)cc1,2.02% (inactive)
14,NC(=O)c1c(Nc2nc3c(F)cccc3s2)sc2c1CCCC2,17.8% (active)
15,O=C(NCCN1CCOC1=O)C1CCC(=O)N(CCc2ccc(Cl)cc2)C1 (stereo not given),-3.62% (inactive)
16,COc1ccc(C(=O)Nc2ccccc2C(=O)N/N=C/c2ccccc2OC)cc1,17.9% (inactive)
17,O=C(CSC1=Nc2ccccc2C2=NC(CC(=O)NCc3ccco3)C(=O)N12)NCc1ccco1 (stereo not given),6.84% (inactive)
18,Cc1cccc(N=C2NC(=O)/C(=C/c3cn(C)c4ccccc34)S2)c1,3.29% (inactive)
19,CC1CCN(S(=O)(=O)c2ccc(NC(=O)C3CC(=O)N(c4ccccc4)C3)cc2)CC1 (stereo not given),-2.49% (inactive)
20,Cc1ccc(N(Cc2ccc(C(=O)Nc3ccccc3C(=O)NCc3ccco3)cc2)S(C)(=O)=O)cc1C,-1.16% (inactive)
21,COc1cc(Cl)ccc1OCc1cc(C(=O)N2CC[C@@H]3CCCC[C@H]3C2)no1,38.6% (active)
22,Cc1ccc(-n2nc(C)c(/C=N/NC(=O)c3cccs3)c2Cl)cc1,41.5% (active)
23,Cc1cc(C)n(CC(O)COc2ccc(C(C)(C)C)cc2)n1 (stereo not given),10.5% (inactive)
24,CC[C@H](C)[C@H](NC(=O)[C@H](Cc1cnc[nH]1)NC(=O)[C@@H](N)CCC(=O)O)C(=O)N1CCC[C@H]1C(=O)N[C@@H](C)C(=O)O,-2.98% (inactive)

row,SMILES,max response
1,CC(C)C(C)NC(=O)COc1nc2ccccc2nc1N(C)C1CCCCC1 (stereo not given),-4.63% (inactive)
2,O=C(Cc1cccs1)Nc1cccc(-c2nc3ccccc3[nH]2)c1,11.5% (inactive)
3,O=C(O)c1cccnc1NC1CCCC1,-2.86% (inactive)
4,Cc1ccc(-n2[nH]c(C)c(/C=N/NC(=O)c3cccc([N+](=O)[O-])c3)c2=O)cc1C,34.1% (active)
5,COC(=O)c1ccc2c(C(C)(C)O)c(C(C)(C)O)[nH]c2c1,14.2% (active)
6,FC(F)(F)c1cc(-c2ccco2)nc(NCc2ccc(Cl)cc2)n1,-4.49% (inactive)
7,O=C(Nc1cnccn1)c1cccnc1,-3.29% (inactive)
8,O=C(c1ccc(F)cc1)N1CCC(n2nnc3ccccc32)CC1,50% (active)
9,Cc1cc(=O)oc2cc(OCCC[n+]3ccccc3)ccc12,1.33% (inactive)
10,Cc1ccc(S(=O)(=O)/N=C(\N)c2ccc(F)cc2)cc1,6.04% (inactive)
11,COc1ccc(OC)c(/C(C)=N\NC(=O)c2cc3cc(Cl)ccc3n2C)c1,-5.13% (inactive)
12,O=S(=O)(Cc1nnnn1-c1ccc(Br)cc1)c1ccc(F)cc1,-2.53% (inactive)
13,Cc1ccc(C(=O)COC(=O)CCN2C(=O)C3C4CCC(C4)C3C2=O)cc1C (stereo not given),11.1% (inactive)
14,COc1ccccc1-n1c(=S)[nH]c2c(sc(=S)n2-c2ccc(C)cc2C)c1=O,5.32% (inactive)
15,CCC(C(=O)OCC(=O)Nc1c(Cl)cc(Cl)cc1Cl)c1ccccc1 (stereo not given),1.18% (inactive)
16,O=C(COC(=O)CCCNC(=O)c1ccc(Cl)cc1)Nc1cc(Cl)ccc1Cl,-0.294% (inactive)
17,Cc1cccc(NC(=O)C2CCN(S(=O)(=O)c3cccc4cccnc34)CC2)c1,-2.32% (inactive)
18,O=S(=O)(Nc1ccc(Cl)cn1)c1cnc(Cl)c(Br)c1,-1.38% (inactive)
19,COc1ccc2c(c1OC)C(=O)N(c1ncn[nH]1)C2,2.6% (inactive)
20,COC(=O)[C@@H]1CC(O)CN1C(=O)C12CC3CC(CC(C3)C1)C2 (stereo not given in full),-8.25% (inactive)
21,Cc1ccc(Cn2ccc(NC(=O)c3cc(C(C)C)on3)n2)cc1,48% (active)
22,Cc1cc(NC(=O)CSc2nnc(-c3ccc(Cl)s3)o2)no1,5.82% (inactive)
23,Cc1cc(-c2ccc(C)c(S(=O)(=O)NCCCN(Cc3ccccc3)C(C)C)c2)on1,-2.55% (inactive)
24,O=C(CSc1nnc(Nc2ccccc2)s1)Nc1cccnc1Cl,2.36% (inactive)

row,SMILES,max response
1,S=c1[nH]c(-c2cccs2)cn1-c1ccccc1,34.1% (active)
2,O=C(Cc1c(O)c2ccccc2[nH]c1=O)NCc1ccccc1,-2.53% (inactive)
3,COc1cc(C(=O)OCc2ccc([N+](=O)[O-])cc2)cc(OC)c1OC,-1.24% (inactive)
4,COc1ccc(CN2CC(C(=O)NC3CCCCC3)CC2=O)cc1 (stereo not given),-2% (inactive)
5,Cc1cc(OCCCC(=O)NCCN2C(=O)S/C(=C\c3cccnc3)C2=O)ccc1Cl,-1.74% (inactive)
6,COc1cc(NC(=O)c2ccc3c(c2)OCO3)ccc1NC(=O)c1cccs1,17.8% (active)
7,COc1ccc(CN2CCn3ncc(C(=O)Nc4ccc(Cl)cc4Cl)c3C2=O)cc1,-1.27% (inactive)
8,O=C(Nn1cnnc1)c1cc(Cl)ccc1Cl,1.72% (inactive)
9,C#CCSc1nnc(-c2sc3ccccc3c2Cl)o1,46.5% (active)
10,Cc1cccc(-c2c(NC(=O)c3ccco3)oc3ccc(Cl)cc3c2=O)c1,-1.7% (inactive)
11,CCN(CC)CCNC(=O)CCCCCn1c(=O)[nH]c2cc(C(=O)OC)ccc2c1=O,-5.11% (inactive)
12,CC12CCC(C(=O)N(NC(=O)c3ccccc3O)C1=O)C2(C)C (stereo not given),11.2% (active)
13,CCOCCCNCc1cc(Br)ccc1OCC,1.32% (inactive)
14,CCCC(=O)Nc1ccc(C(=O)N/N=C/c2ccc[nH]2)cc1,7.57% (inactive)
15,O=C(Nc1nnc(SCc2c(Cl)cccc2Cl)s1)c1cccc([N+](=O)[O-])c1,8% (inactive)
16,CN(Cc1c(F)cccc1Cl)S(=O)(=O)c1cccs1,-2.55% (inactive)
17,Cc1ccnc(NC(=O)c2ccc(NC(=O)c3ccco3)cc2)c1,36.1% (active)
18,CN(C)/C=C(/C(=O)c1ccc(Cl)cc1)S(=O)(=O)c1ccccc1,50.5% (active)
19,Cc1cc(-c2ccc(/C=N/n3cnnc3)o2)c([N+](=O)[O-])cc1C,12.6% (inactive)
20,Cc1cc2c(cc1C)[n+](C)cn2CC(O)COCC1CC=CCC1 (stereo not given),-1.8% (inactive)
21,CC1(C)OC(=O)N2CCc3ccccc3C21C (stereo not given),-1.95% (inactive)
22,Nc1ccc(-c2nnc(-c3ccccc3)o2)cc1,51.7% (active)
23,S=C(NCc1cccnc1)Nc1ccc(Cl)cc1Cl,9.37% (inactive)
